NS1 function inh: blocks influenza NS1 protein function | 270,000 compounds, 0.4% hits | Potency, µM (highest dose often 46.1 µM), without a hit: at the top dose activity, positive = more growth; note: potency is the fitted concentration of half-maximal effect; actives are rising curves; nearly all actives have a fitted effect of over 50% in size
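A cell-based growth assay was used: compounds that relieve NS1-induced slow growth of budding yeast raise OD600. Assay medium was yeast nitrogen base with ammonium sulphate and -URA supplement, pH 6.0, with 2% galactose.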
CHX counter: affects cycloheximide protein synthesis inhibition readout, counter-screen | 300,000 compounds, 12% hits | cell reporter, cycloheximide protein synthesis inhibition counterscreen | max response, %; in the data active = max response mostly above about 13%, no sharp cut-off; inactive = mostly below about 14%; note: read at 38.3 µM for the half of the compounds with a filed dose; 0% is about no effect
Shiga inhibitor: blocks Shiga toxin action in Vero cells; 290,000 compounds, 9.2% hits; inhibition, % at 38.7 µM; Vero cells, Shiga toxin protein synthesis inhibition reporter; AID 2315; in the data active = inhibition mostly above about 28%, no sharp cut-off; inactive = mostly below about 43%; note: 0% is about no effect
SARS PLpro yeast: inhibitors of SARS-CoV papain-like protease in yeast; S. cerevisiae expressing SARS-CoV PLpro, growth rescue; Potency, µM (highest dose often 32.9 µM), for the others: at the highest dose activity, positive = growth rescue, usual class: activators; 330,000 compounds, 0.19% hits; note: potency is the fitted concentration of half-maximal effect; 0% is about no effect; nearly all actives have a fitted effect of over 55% in size
The depositor's hits bear a star; ? = inconclusive; · = no result shown. In the library only some 12% were active in any assay of this set; here they are far more common. Unless noted, calls come from the whole dose curve.

SMILES	NS1 function inh	CHX counter	Shiga inhibitor	SARS PLpro yeast
CCOc1ccc2nc(NC(=O)NC3CCCCC3)sc2c1	-1%	1	-10	0%
O=C(NCCc1ccc(F)cc1)C1CCCCC1	0%	24*	42	0%
O=C(NNC(=O)c1cc2cc3ccccc3nc2s1)c1cccc(C(F)(F)F)c1	7%	-2	-3	4%
CCS(=O)(=O)c1ccc2oc(Nc3cc(Cl)ccc3OC)nc2c1	8%	2	-16	3%
O=C(COC(=O)c1cc([N+](=O)[O-])ccc1NCc1ccccc1)NC1CCCc2ccccc21 (stereo not given)	6%	1	-17	-6%
CCN(CC(=O)NCc1cccs1)C(=O)c1cccc(S(=O)(=O)N2CC(C)OC(C)C2)c1 (stereo not given)	·	·	·	4%
O=C(Oc1ccc2ccccc2c1)c1ccco1	-36%	20*	33	-4%
O=C(CSCSCC(=O)Nc1ccc2c(c1)OCO2)Nc1ccc2c(c1)OCO2	-5%	6	26	0%
CC(C)(C)C(=O)NC(=S)Nc1sc2c(c1C(N)=O)CCC2	-36%	22*	23	-1%
CSc1nc(-c2ccco2)nn1C(=O)c1ccc(Cl)cc1	-55%	-5	-11	0%
CN(C(=O)c1cc2sccc2n1C)C1CCCCC1	-12%	42*	99*	8%
COc1ccc(-c2nnc(SCC(=O)NC(=O)Cc3ccccc3)n2C)cc1	·	·	·	-1%
O=C(Cc1ccccc1[N+](=O)[O-])NCCc1ccc(F)cc1	12%	1	3	9%
CNc1nnc(-c2ccncc2)s1	7%	-5	-4	-3%
COc1ccc(OC)c(N/C(C)=C/C(=O)c2ccccc2)c1	0%	91*	27*	9%
CCSc1nnc(NC(=O)c2cccnc2)s1	-25%	17*	35	9%
Cc1nccc2[nH]c(=O)c(C(=O)NC(C)CCc3ccccc3)cc12 (stereo not given)	·	-4	-16	3%
Cc1cc(NS(C)(=O)=O)c(=O)n(Cc2cccc(F)c2)c1	-19%	-3	-2	-12%
Cc1nn(CCc2nn[nH]n2)c2nc(-c3ccc(C4CCCCC4)cc3)cc(C(F)(F)F)c12	·	1	-8	-1%
CCOc1ccc2nc(SCC(=O)NC3CC3)sc2c1	-18%	15*	20	-1%
COC(=O)C1=C(C)NC(=O)/C1=C\c1cc(C)n(-c2ccc(F)cc2)c1C	4%	-3	-10	0%
Cn1cc(Cl)cc(C(=O)Nc2ccccc2)c1=O	4%	34*	59*	-4%
CC(C)c1nc2cc(C(=O)N3CCNC(=O)C3c3cccc(F)c3)ccc2o1 (stereo not given)	-16%	12*	54	-5%
COc1cccc(/C=C2\N=C(C3CCCCC3)OC2=O)c1OC	·	52*	13	4%
Brc1ccc(-c2nc(-c3ccccn3)no2)o1	-74%	14*	-6	-15%
SMILES	NS1 function inh	CHX counter	Shiga inhibitor	SARS PLpro yeast
COc1ccc(NC(=S)/N=C(\N)Nc2nc(C)c3ccccc3n2)cc1	?	14*	21	26%
Cc1ccc(-c2oc3ccccc3c(=O)c2O)cc1	-2%	14*	9	-14%
O=S(=O)(CCc1nc2ccccc2s1)c1ccc2ccccc2c1	-10%	32*	118*	-20%
O=C(CN1C(=O)c2ccc([N+](=O)[O-])cc2C1=O)Nc1cc(S(=O)(=O)N2CCOCC2)ccc1Cl	·	·	·	-1%
COc1ccc(NN=Nc2ccc([N+](=O)[O-])cc2)cc1	-6%	32*	27	6%
Cc1cc(OC(F)F)ccc1NC(=O)Nc1ccc2c(c1)OCO2	6%	-2	15	?
CCC(C)NC(=O)c1cc2c(=O)n3ccccc3nc2s1 (stereo not given)	-3%	35*	32*	0%
COc1ccc(-c2csc(COC(=O)C(C)(C)C)n2)cc1	0%	30*	75*	-2%
COC(=O)C1CCN(C(=O)COC(=O)CC(NC(N)=O)c2ccc(Cl)cc2)CC1 (stereo not given)	-2%	0	-7	3%
COc1cc(C)ccc1OCc1cc(C(=O)N2CCC(c3ccc(F)cc3)C2)no1 (stereo not given)	-16%	58*	113*	3%
Cn1c(=O)c2c(ncn2CC(=O)OCC(=O)Nc2cccc(Cl)c2)n(C)c1=O	·	-2	-5	2%
Cc1cc(Nc2ccccc2)nn1C(=O)c1ccccc1	-191%	1	8	-29%
Cc1csc(NC(=O)Cc2ccc(F)cc2)n1	-3%	34*	77*	2%
O=C(c1cc(-c2ccccc2)nc2ccccc12)N1CCN(c2ccccc2O)CC1	-42%	15*	46*	-16%
CC(C)C[C@H](N)c1nnc(SCC(=O)Nc2ccc(Br)cc2)o1	-6%	-7	-3	1%
Clc1ccc(-n2nnc(-c3cccnc3Cl)n2)cn1	-5%	35*	50*	-2%
O=C(Oc1ccc(Cl)c2cccnc12)c1cccnc1	-44%	-3	31	0%
OCCC1CN(C/C=C/c2ccco2)CCN1Cc1ccccc1 (stereo not given)	0%	1	-25	-2%
Nc1nnc(-c2ccncc2)s1	-4%	1	-3	0%
Cc1ccccc1OCc1nnc2c3cnn(C)c3ncn12	-13%	39*	74	1%
CC(OC(=O)c1cc(Br)ccc1O)C(=O)NCc1ccc2c(c1)OCO2 (stereo not given)	·	·	·	1%
Cc1ccc2[nH]c3c(N4CCCCCC4)ncnc3c2c1	-42%	18*	65*	-7%
O=C(Nc1ccc(F)cc1)Nc1nnc(-c2ccccc2)o1	0%	-1	-10	0%
Cc1ccnc(NC(=O)C2COc3ccccc3O2)c1 (stereo not given)	18%	65*	56*	?
COc1ccc(C(=O)CNc2ccccc2CO)cc1	·	42*	111*	-3%
SMILES	NS1 function inh	CHX counter	Shiga inhibitor	SARS PLpro yeast
CC(C)CNC(=O)COC(=O)c1c2c(nc3ccccc13)/C(=C/c1cccs1)CC2	23%	25*	56*	9%
COc1ccc(C(=O)CSc2nncn2C)cc1	3%	3	19	5%
CC1CCN(C(=O)CSc2n[nH]c(-c3cccs3)n2)CC1	0%	-2	-1	0%
COCCOC1CCN(C(=O)C2CCC(=O)N(CCc3cccc(F)c3)C2)CC1 (stereo not given)	6%	4	-4	0%
O=C(O)CCC(=O)c1ccc[nH]1	0%	·	·	·
O=C(Nc1ccc(-n2nncc2-c2ccco2)cc1)c1cc2ccccc2oc1=O	5µM*	17	28	0%
CC12CCC3C(CC=C4CC(O)CCC43C)C1C/C(=C\N1CCCC1)C2=O (stereo not given)	-31%	1	-5	-1%
CC(=O)NC(Cc1ccccc1F)C(=O)NC1CCN(c2ncccc2[N+](=O)[O-])CC1 (stereo not given)	-4%	-2	-7	-1%
N#CCc1nc(-c2cc3ccccc3oc2=O)cs1	·	41*	51*	-2%
CCc1ccc(-c2cc(C)no2)cc1S(=O)(=O)NCc1ccco1	-21%	30*	42*	-21%
COc1ccc(C(=O)NNC(=O)C(=O)Nc2cccc3ccccc23)cc1	-36%	-11	-5	-7%
Cc1c(N=C/C=C/c2ccccc2)cnn1C	-11%	23*	33	-6%
Cc1ccc(NC(=O)CC2Nc3ccccc3NC2=O)cc1Cl (stereo not given)	-8%	28*	108*	0%
C/C(=N\NC(=O)c1ccccc1C)c1cccc([N+](=O)[O-])c1	-2%	10	10	-8%

Screening data deposited in PubChem by National Center for Advancing Translational Sciences (NCATS).
